Experimental data from PubChem BioAssay (NCI).
The panel holds about 83,000 compounds, 20% with a hit somewhere; the sample as a whole holds those more often.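 The test compound was applied at a single concentration to cells in 96-well plates for 48 hours, and percent growth was recorded.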 A number with no mark means an inactive call. The source made the active and inactive calls. How the source made its calls: active means growth percent below 10; inactive means the rest.

Experiments:
Assay in all cases: NCI-60 one-dose screen, 48 h (100 = growth as untreated, 0 = no growth, -100 = all killed)
Details in all cases: 10 µM unless noted
[1] = tested on: SR leukemia
[2] = tested on: RPMI-8226 leukemia
[3] = tested on: OVCAR-8 ovarian
[4] = tested on: OVCAR-5 ovarian
[5] = tested on: OVCAR-4 ovarian
[6] = tested on: SK-OV-3 ovarian
[7] = tested on: IGROV1 ovarian
[8] = tested on: OVCAR-3 ovarian
[9] = tested on: HS 578T breast
[10] = tested on: NCI/ADR-RES ovarian
[11] = tested on: T-47D breast
[12] = tested on: BT-549 breast
[13] = tested on: MDA-MB-435 melanoma
[14] = tested on: SW-620 colon
[15] = tested on: MCF7 breast
[16] = tested on: HCT-116 colon
[17] = tested on: KM12 colon
[18] = tested on: HCC-2998 colon

Row | Compound | growth [1] [%] | growth [2] | growth [3] [%] | growth [4] [%] | growth [5] [%] | growth [6] [%] | growth [7] [%] | growth [8] [%] | growth [9] [%] | growth [10] [%] | growth [11] [%] | growth [12] | growth [13] | growth [14] [%] | growth [15] [%] | growth [16] | growth [17] [%] | growth [18] [%]
1 | Cc1ccc2nc(SCC(=O)Nc3ccc(-c4nc5ccccc5s4)c(Cl)c3)[nH]c2c1 | 97.2 | 109% | 110 | 108 | 112 | 105 | 100 | 111 | 110 | 107 | 99.2 | 103% | 111% | 111 | 90.6 | 101% | 115 | 
2 | CC(=O)c1ccc(NS(=O)(=O)c2ccc([N+](=O)[O-])cc2)cc1 | 83.8 | 101% | 106 | 98.2 | 112 | 95.7 | 107 | 108 | 115 | 109 | 86.3 | 102% | 122% | 108 | 99.3 | 102% | 111 | 
3 | O=C(CSc1ncc(-c2ccccc2)n1-c1ccccc1)Nc1ccc(-c2nc3ccccc3s2)cc1 | 73 | 65.5% | 27.2 | 82.5 | 52.5 | 116 | 73.4 | 95.4 | 91.9 | 61.2 | 56.3 | 103% | 55.9% | 64.4 | 31.2 | 42.1% | 51.1 | 
4 | CC1CN(C2CCCCC2)C(=O)NC1=O (stereo not given) | 80.3 | 111% | 104 | 105 | 116 | 107 | 110 | 111 | 110 | 119 | 93 | 104% | 112% | 102 | 101 | 101% | 111 | 
5 | COc1cc(NC(=O)NCc2ccco2)ccc1-c1ccc(NC(=O)NCc2ccco2)cc1OC | 55.6 | 65.2% | 36.7 | 96.5 | 60.9 | 69.9 | 72.9 | 74 | 59.4 | 91.2 | 40.9 | 81.7% | 76.5% | 72.6 | 44.7 | 35.2% | 47.8 | 
6 | C[C@@H]1CN(c2nc3c(cc2F)c(=O)c(C(=O)O)cn3C(C)(C)C)C[C@H](C)N1 | 115 | 114% | 94.8 | 109 | 104 | 105 | 121 | 104 | 67.2 | 80.6 | 95.5 | 107% | 107% | 100 | 113 | 92.2% | 98.5 | 98.1
7 | O=C1C=CC(=O)N1c1ccccn1 | 79.4 | 113% | 111 | 97.9 | 100 | 115 | 113 | 119 | 97.4 | 106 | 106 | 104% | 116% | 101 | 100 | 96.8% | 107 | 
8 | c1ccc2nc(Cn3c[n+](Cc4ccc5ccccc5n4)c4ccccc43)ccc2c1 | 14.7 | -6.43% (active) | 29.9 | 71.1 | 22.7 | 57.4 | 34.8 | 23.8 | 60.5 | 102 | 10.6 | 8.39% (active) | 9.62% (active) | 45.3 | 22.9 | 18.1% | 21.9 | 32.9
9 | O=C(Nc1ccccc1OC(=O)c1ccccc1)c1ccccc1 | 58.8 | 91.7% | 92.6 | 93.1 | 63.5 | 89.2 | 90.6 | 77.7 | 101 | 87.8 | 67 | 72.7% | 104% | 23.6 | 27.2 | 9.26% (active) | 25.7 | 
